# Screening data from PubChem.
# PI5P4K alpha inh – qHTS for Inhibitors of phosphatidylinositol 5-phosphate 4-kinase (PI5P4K) | max response, % | Phosphatidylinositol 5-phosphate 4-kinase type-2 alpha (Homo sapiens), P48426 | PI5P4Kalpha enzyme, ADP-Glo luminescence, 60 min; active compounds read low | AID 652105, 2013 | actives 1.2% (n = 330,000); active means max response of -50% or lower; inconclusive means between -30% and -50%; inactive means -30% or higher; further: value at the top dose of about 77 µM; on the % scale 0 is the no-effect control and ±100 the full control effect
#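 Enzyme plus substrate dispensed, test compounds pinned in, then ATP (5 microM final) added. After 60 min at RT, ADP-Glo reagent 1 for 45 min and reagent 2 for 30 min preceded luminescence imaging.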
# G9a block – qHTS Assay for Inhibitors of Histone Lysine Methyltransferase G9a | Potency, µM (top dose mostly 102 µM), inactives show at the top dose activity, negative = inhibition, actives largely listed as inhibitors | actives 8.8% (n = 350,000) | G9a H3K9 monomethylation, AlphaScreen, 2 h; further: potency means the concentration at half of the fitted maximal effect; on the % scale 0 is the no-effect control and ±100 the full control effect; nearly all actives have a fitted effect of over 75% in size
#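 Enzyme 20 nM + cpd, 15 min RT; add b-H3K9 pep 500 nM / SAM 20 uM; 2 h RT; anti-H3K9me1 Ab 0.5 ug/mL + SA donor / anti-rabbit acceptor beads 20 ug/mL each, 10 min; AlphaScreen read.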
# BAZ2B inh – qHTS Assay for Inhibitors of BAZ2B. actives 4.4% (n = 360,000). AlphaScreen BAZ2B-H3K14Ac peptide displacement. Potency, µM (doses to about 114 µM), without a hit: top-dose activity change, negative = inhibition, hits mostly inhibitors. Bromodomain adjacent to zinc finger domain protein 2B (Homo sapiens), Q9UIF8. AID 504333, 2011; further: potency means the concentration at half of the fitted maximal effect; on the % scale 0 is the no-effect control and ±100 the full control effect; nearly all actives have a fitted effect of over 60% in size
#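 AlphaScreen displacement of biotin-H3(5-23)K14Ac peptide (50 nM final) from BAZ2B (50 nM final) in PBS pH 7.4, 0.01% Tween-20; complex preformed 30 min RT, then compounds (top 110 uM) 30 min RT, beads 20 min dark.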
# HP1b chromo inh – HTS for Inhibitors of HP1-beta Chromodomain Interactions with Methylated Histone Tails | AlphaScreen HP1-beta / biotin-H3K9me3 peptide binding | Potency, µM (highest dose often 114 µM), inactives show at the highest dose activity change, negative = inhibition, actives largely listed as inhibitors | actives 0.56% (n = 390,000); further: potency means the concentration at half of the fitted maximal effect; nearly all actives have a fitted effect of over 70% in size
#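 AlphaScreen: HP1-beta (50 nM) preformed 30 min with biotin-H3(1-18)K9me3 peptide (50 nM) in PBS pH 7.4, 0.01% Tween-20. Compound added for 30 min at RT, then streptavidin donor/nickel chelate acceptor beads (10 ug/mL) for 30 min.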
# JMJD2A Tudor – qHTS Assay for Inhibitors of JMJD2A-Tudor Domain; AlphaScreen JMJD2A-Tudor / H3K4me3 peptide binding; Lysine-specific demethylase 4A (Homo sapiens), O75164; Potency, µM (titrated, usually from 114 µM), for the others: at the highest dose activity change, negative = inhibition, hits mostly inhibitors; actives 4.4% (n = 390,000); AID 504339, 2011; further: potency means the concentration at half of the fitted maximal effect; on the % scale 0 is the no-effect control and ±100 the full control effect; nearly all actives have a fitted effect of over 50% in size
# L3MBTL1 inh – qHTS Assay for the Inhibitors of L3MBTL1 | AlphaScreen L3MBTL1–H3K9me1 peptide binding | Potency, µM (series often up to 57.1 µM), inactives show top-dose activity, negative = inhibition, actives largely listed as inhibitors | actives 0.66% (n = 230,000) | AID 485360, 2010; further: potency means the concentration at half of the fitted maximal effect; on the % scale 0 is the no-effect control and ±100 the full control effect; nearly all actives have a fitted effect of over 60% in size
#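 Read-out is AlphaScreen signal from streptavidin donor and nickel chelate acceptor beads (10 ug/mL final each) bridging L3MBTL1 (50 nM) and biotinylated K9-monomethylated H3(1-15) peptide (75 nM), after 30 min compound exposure at room temperature.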
# * hit, by the source's call; ? = inconclusive; . = no result shown; ! = a repeat was not active; [ ] = remark or other dose. In the library only some 11% were active in any assay of this set; here they are far more common. Unless noted, the call rests on the fitted dose curve; in most records, active means well fitted inhibition curve with a large enough effect; inconclusive means small, poorly fitted or top-dose-only effect; inactive means no such curve, though single readings can be large or run the other way.
SMILES,PI5P4K alpha inh,G9a block,BAZ2B inh,HP1b chromo inh,JMJD2A Tudor,L3MBTL1 inh
COc1ccc(OC)c(CCNC(=O)c2cc3cccc4c3n2CC(C)S4)c1 (stereo not given),.,?,-38%,25%,-32%,.
COCCN(Cc1ccc(C)c(Br)c1)S(=O)(=O)c1ccc2[nH]c(=O)ccc2c1,.,5%[59 µM],-1%,13%[57 µM],-18%,.
CCCCCN1C=CC=C/C1=C\C=C(C#N)C#N,0,?,?,-10%,-24%,-14%
CCOc1ccccc1CNC(=O)c1ccc2nc(CCc3ccccc3)oc2c1,.,17%[59 µM],-1%,25%[57 µM],-16%,.
Cc1cc(N/N=C/c2ccc(O)cc2)nc(NS(=O)(=O)c2ccccc2)n1,-55*,?,79µM*,71µM*,56µM*,32µM*
N#Cc1ccc(S(=O)(=O)N2CCC(N3CCCCC3)CC2)cc1,-12,2%,6%,15%,-2%,.
COc1ccc(-c2ccoc2)cc1C1C2C=CCC(C)C2C(=O)N1Cc1ccccc1 (stereo not given),.,.,.,4%,?,.
CCOc1ccc(NC(=O)C2CCN(S(=O)(=O)c3ccc4c(c3)oc(=O)n4C)CC2)cc1,.,0%[59 µM],-20%,40%,-17%,.
Cc1nc(-n2nc(C)c(CCC(C)C)c2C)sc1C(=O)Nc1cccc(Cl)c1C,.,14µM*,?,31%,-10%,.
COC(=O)c1cc2c(ccn2-c2ccc(F)cc2)n1Cc1ccc(OC(C)=O)cc1,11,50µM*,?,0%,?,?
O=C1CC(c2ccco2)Sc2nc3ccccc3n21 (stereo not given),?,45µM*,-32%,19%,79µM*,-9%
O=C(Nc1ccc(-c2nc3ncccc3o2)cc1)c1ccc(Br)o1,-12,?,-1%,18%,-30%,-3%
Cc1ccc(NC(=O)Cn2cc3c(n2)CCCCC3)cc1,.,-4%[59 µM],-25%,25%,3%,.
Oc1ccc(-c2sc(Nc3ccccc3)n[n+]2-c2ccc(F)cc2)cc1,-5,35µM*,?,11%,-9%,7%
COc1cc(C(CCN2CCCC2)c2c(OC)cc(OC)c3c(-c4ccccc4)cc(=O)oc23)cc(OC)c1OC (stereo not given),0,19%[59 µM],-18%,-2%,?,.
Cc1ccc2oc(-c3cccc(NC(=O)c4ccc(N5CCC(C)CC5)c([N+](=O)[O-])c4)c3)nc2c1,.,-48%[59 µM],?,-3%,-24%,.
Cc1cc(-c2n[nH]c(=S)n2/N=C/c2c[nH]c3ccccc23)n[nH]1,-12,0.79µM*,-22%,11%,10µM*,-10%
COc1cccc(N2CCN(C(=O)c3oc4ccccc4c3NC(=O)CCc3cc(OC)no3)CC2)c1,4,56µM*,?,3%,?,.
Cc1ccc(S(=O)(=O)/N=C2/NC(=O)/C(=C\c3ccccc3)S2)cc1,-18,.,.,-5%,-30%,-7%
COc1ccc(S(=O)(=O)N/N=C(/C)c2ccncc2)cc1OC,-3,11µM*,-24%,45%,-17%,.
CC(Oc1ccccc1)C(=O)Nc1nnc(S(=O)(=O)N2CCCCCC2)s1 (stereo not given),-4,2.8µM*!,1.8µM*!,47%,8.9µM*!,6%
CC(C)CC(CSc1ccc(Br)cc1)N1CCN(CC(C)C)CCC1=O (stereo not given),.,.,.,76%,39%,.
COc1ccc(CN2C(=O)CN=C2Nc2cccc(C)c2C)cc1,-3,56µM*,?,24%,-23%,1%
CSc1nnc(SCC(=O)NC(=O)c2ccccc2)s1,3,45µM*,2%,26%,-3%,-5%
COc1cc2c(cc1OC)C1=NC(=O)CN1C(SCc1ccc(C)cc1)=N2,-7,?,79µM*,14%,-13%[57.1 µM],0%
SMILES,PI5P4K alpha inh,G9a block,BAZ2B inh,HP1b chromo inh,JMJD2A Tudor,L3MBTL1 inh
Cc1ccc(-c2nn(-c3ccccc3)c3[nH]c(=O)c(CNCCN(C)C)cc23)cc1,.,8%[12.7 µM],-7%,.,.,.
COc1ccc(/C=C2\SC(=S)NC2=O)cc1OS(=O)(=O)c1ccc(NC(C)=O)cc1,-88*,?,-38%,-14%,-35%,.
CN(CC1CCOCC1)C(=O)CC1C(=O)NCCN1Cc1ccc(-c2ccccc2)cc1 (stereo not given),4,4%,-12%,31%,-12%,-1%
Oc1c(Br)cc(Br)c2cccnc12,-22,-41%[2.33 µM],.,30%,40µM*,.
COc1ccc2c(c1)c1c(c(=O)n(-c3ccccc3C)c(=O)n1Cc1cccc(C(F)(F)F)c1)n2C,.,-6%[59 µM],-1%,51%,17%,.
COc1ccc(Nc2ccc(C(=O)O)cc2[N+](=O)[O-])cc1,-18,2%[59 µM],-30%,16%,-4%,-1%
COc1ccc(-c2cc(C(=O)NCc3ccco3)c3ccccc3n2)cc1,8,.,-5%,26%,-5%,1%
CCc1nnc(N/N=C/c2c(F)cccc2Cl)n1N,0,45µM*,-5%,45%,7%,-5%
COc1cc(C(C2=C(O)CC(C)(C)CC2=O)C2C(=O)CC(C)(C)CC2=O)cc(OC)c1OC (stereo not given),-6,?,?,-1%,-29%[57.1 µM],.
Cc1cc(C(=O)NNC(=O)CCN2CCN(c3ccccc3)CC2)c2ccccc2n1,-3,6%,-6%,21%,-12%,.
O=[N+]([O-])c1cccc2ccc(/C=C/c3ccc(F)cc3)nc12,12,13µM*,?,-16%,?,-21%
Cc1ccc(/C(C#N)=C\c2ccc(N3CCOCC3)o2)cc1,.,2.5µM*,79µM*,?,56µM*,-9%
Cc1ccc2c(c1)NC(=O)c1cccnc1N2,-6,45µM*,3%[57.1 µM],-8%,-25%,-5%
CC(OC(=O)c1cccs1)C(=O)Nc1nc(-c2ccccc2)cs1 (stereo not given),-2,79µM*,3%,25%,5%,4%
O=C(NCCc1ccc(Cl)cc1)c1cccnc1,.,56µM*,?,28%,-20%,.
Cc1ccc2nc(NC(=S)NC(=O)c3ccc(OC(C)C)cc3)sc2c1,-3,.,56µM*,22%,-5%,-4%
COc1ccc(Cn2nnnc2C(c2ccc(F)cc2)N2CCN(C3CCCC3)CC2)cc1 (stereo not given),-3,13%[59 µM],-1%,15%,6%,2%
C#CCOCCOCCOCCNc1nc(N2CCN(C(=O)[C@H](CCC(=O)O)n3cc([C@@H](N)CO)nn3)CC2)nc(N2CCN(C(=O)[C@H](CCC(=O)O)n3cc([C@@H](N)CCSC)nn3)CC2)n1,-4,.,.,7%,79µM*,?
